Measured values published in PubChem BioAssay (NCATS).
Results filed as inconclusive are left out. Calls of active or inactive are those of the source. Calls come from the whole dose curve; as a rule, active = well fitted inhibition curve with a large enough effect; inconclusive = small, poorly fitted or top-dose-only effect; inactive = flat fitted curve, though single readings scatter.

How the values were obtained:
CRL-7250 = normal cell line; assay: Cytotoxic Profiling of Annotated Libraries Using Quantitative High-Throughput Screening (AID 1296008); settings: Five cell lines viability, CellTiter-Glo ATP luminescence, 48-72 h; max response: stronger effect = lower value; for max response: % is set by controls: 0 for no effect and ±100 for the full control effect
How it was run: (§1)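 Cells exposed to compounds for 48 or 72 hr at 37 degrees Celsius. Viability read as ATP-coupled luminescence with CellTiter-Glo after 10 min at room temperature.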

HEK293 = assay: as above; settings: Five cell lines viability, CellTiter-Glo ATP luminescence, 48-72 h; max response: stronger effect = lower value
How it was run: as §1

HaCat [1] = assay: as above; settings: Five cell lines viability, CellTiter-Glo ATP luminescence, 48-72 h; max response: stronger effect = lower value
How it was run: as §1

NIH3T3 = assay: as above; settings: Five cell lines viability, CellTiter-Glo ATP luminescence, 48-72 h; max response: stronger effect = lower value
How it was run: as §1

MCC-13 = assay: qHTS assay to identify novel small-molecules to repurpose for Merkel cell carcinoma treatment (AID 1296009); settings: MCC and control cell lines, CellTiter-Glo viability, 72 h; series mostly up to 46 µM
How it was run: (§2)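 Dose-response viability screen; 72 hr exposure at 37 degree celsius; CellTiter-Glo added, 10 min room temperature, luminescence read; RLUs scaled between no-cell and DMSO wells.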

MCC-26 = assay: as above; settings: MCC and control cell lines, CellTiter-Glo viability, 72 h; series mostly up to 46 µM
How it was run: as §2

W2 = assay: qHTS profiling for inhibitors of Plasmodium falciparum proliferation (AID 504749); settings: P. falciparum in erythrocytes, SYBR Green DNA, 72 h; series mostly up to 28.7 µM
How it was run: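 Each compound contacts P. falciparum-infected red blood cells for 72 h at 37 C; lysis buffer (Tris, EDTA, saponin, Triton X, SYBR Green I) is added and fluorescence measured next morning; values normalized to controls.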

KB-3-1 = assay: Cytotoxic Profiling of Annotated Libraries Using Quantitative High-Throughput Screening (AID 1296008); settings: Five cell lines viability, CellTiter-Glo ATP luminescence, 48-72 h; max response: stronger effect = lower value; for max response: % is set by controls: 0 for no effect and ±100 for the full control effect
How it was run: as §1

HACAT [2] = assay: qHTS assay to identify novel small-molecules to repurpose for Merkel cell carcinoma treatment (AID 1296009); settings: MCC and control cell lines, CellTiter-Glo viability, 72 h; at 44.8 µM (top of the series) unless noted
How it was run: as §2

HEK293T = assay: as above; settings: MCC and control cell lines, CellTiter-Glo viability, 72 h; at 44.8 µM (top of the series) unless noted
How it was run: as §2
Note: nearly all actives have a fitted effect of over 60% in size.
Potency is the fitted concentration of half-maximal effect.

O=S(c1cc(Cl)cc(Cl)c1O)c1cc(Cl)cc(Cl)c1O
inactive: outcome (CRL-7250) | max response (HEK293) -2.46% | max response (HaCat [1]) -16.1% | max response (NIH3T3) 1.36% | Potency (MCC-13) | Potency (MCC-26)

C/C=C/C=N/NC(=O)c1ccncc1
inactive: Potency (W2) | max response (CRL-7250) -0.246% | max response (HEK293) -6.37% | max response (HaCat [1]) 0.247% | max response (NIH3T3) -0.451% | Potency (MCC-13) | Potency (MCC-26)

N#CCC(=O)NN
inactive: Potency (W2) | outcome (CRL-7250) | max response (HEK293) 3.14% | outcome (HaCat [1]) | max response (KB-3-1) -1.35% | outcome (HACAT [2]) | Potency (MCC-13) | Potency (MCC-26)

OC1C(O)C(O)C(O)C(O)C1O (stereo not given)
inactive: Potency (W2) | outcome (CRL-7250) | max response (HEK293) 2.94% | max response (HaCat [1]) 2.27% | max response (KB-3-1) -8.66% | max response (NIH3T3) -6.2% | Potency (MCC-13) | Potency (MCC-26)

CC(C)(C)NCC(O)COc1cccc2c1C[C@H](O)[C@H](O)C2 (stereo not given in full)
inactive: outcome (CRL-7250) | max response (HEK293) -3.77% | outcome (HaCat [1]) | max response (NIH3T3) -4.22% | outcome (HACAT [2]) | Potency (MCC-13) | Potency (MCC-26)

NCc1ccccc1Sc1ccccc1CO
inactive: max response (CRL-7250) -5.17% | max response (HEK293) -7.72% | max response (HaCat [1]) -3.87% | outcome (NIH3T3) | Potency (MCC-13) | Potency (MCC-26)
active: Potency (W2) 4780 nM

CC(C)[N+](C)(C)CC(O)COc1cccc2ccccc12 (stereo not given)
inactive: Potency (W2) | max response (CRL-7250) -19.4% | max response (HEK293) -10.5% | max response (HaCat [1]) -6.06% | max response (KB-3-1) -4.04% | max response (NIH3T3) -0.944% | Potency (MCC-13) | Potency (MCC-26)

O=C(O)Cc1csc(-c2ccc(Cl)cc2)n1
inactive: Potency (W2) | max response (CRL-7250) -17.8% | max response (HEK293) -0.458% | max response (HaCat [1]) -16.3% | max response (NIH3T3) 1.14% | Potency (MCC-13) | Potency (MCC-26)

CC(C)Nc1cccnc1N1CCN(C(=O)c2cc3cc(NS(C)(=O)=O)ccc3[nH]2)CC1
active: Potency (W2) 9530 nM
inactive: outcome (CRL-7250) | max response (HEK293) -14.8% | max response (HaCat [1]) 0.0011% | max response (NIH3T3) -1.79% | Potency (MCC-13) | Potency (MCC-26)

O=C(O)CCC(=O)Nc1ccc(S(=O)(=O)Nc2nccs2)cc1
inactive: Potency (W2) | max response (CRL-7250) -7.17% | max response (HEK293) -13.9% | max response (HaCat [1]) -28.4% | max response (KB-3-1) 14.8% | max response (NIH3T3) -7.15% | Potency (MCC-13)

CCCCN=C(N)N=C(N)N
inactive: Potency (W2) | max response (CRL-7250) 1.78% | outcome (HEK293) | max response (HaCat [1]) 2.62% | max response (NIH3T3) -1.41% | outcome (HEK293T) | Potency (MCC-13) | Potency (MCC-26)

O=C(O)P(=O)(O)O
inactive: Potency (W2) | outcome (CRL-7250) | max response (HEK293) 0.892% | max response (HaCat [1]) -5.53% | max response (NIH3T3) 4.83% | Potency (MCC-13) | Potency (MCC-26)

O=S(=O)(O)c1ccc(O)cc1
inactive: Potency (W2) | max response (CRL-7250) -8.14% | max response (HEK293) 2.28% | max response (HaCat [1]) -3.34% | max response (KB-3-1) -1.6% | max response (NIH3T3) 1.54% | Potency (MCC-13)

CCCN(CCC)S(=O)(=O)c1ccc(C(=O)O)cc1
active: Potency (HaCat [1]) 18800 nM
inactive: Potency (W2) | max response (CRL-7250) -3.77% | max response (HEK293) 3.98% | max response (KB-3-1) 20.4% | Potency (MCC-13) | Potency (MCC-26)

O=C(O)C(Cc1cc(I)c(O)c(I)c1)c1ccccc1 (stereo not given)
inactive: Potency (W2) | max response (CRL-7250) -5.72% | max response (HEK293) 1.09% | max response (HaCat [1]) -3.38% | max response (KB-3-1) -19.5% | max response (NIH3T3) -19.3% | Potency (MCC-13) | Potency (MCC-26)

C[C@H]1O[C@@H](O[C@H]2CC[C@@]3(C)[C@H](CC[C@@H]4[C@@H]3C[C@@H](O)[C@]3(C)[C@@H](C5=CC(=O)OC5)CC[C@]43O)C2)C[C@H](O)[C@@H]1O[C@H]1C[C@H](O)[C@H](O[C@H]2C[C@H](O)[C@H](O[C@@H]3O[C@H](CO)[C@@H](O)[C@H](O)[C@H]3O)[C@@H](C)O2)[C@@H](C)O1
active: Potency (CRL-7250) 211 nM | Potency (HEK293) 188 nM | Potency (HaCat [1]) 596 nM | Potency (KB-3-1) 259 nM | Potency (MCC-13) 335 nM | Potency (MCC-26) 668 nM

C#C[C@]1(OC(C)=O)CC[C@H]2[C@@H]3CCC4=C/C(=N/O)CC[C@@H]4[C@H]3CC[C@@]21CC
inactive: max response (CRL-7250) -7.16% | max response (HaCat [1]) 2.29% | max response (NIH3T3) 2.39% | Potency (MCC-13)
active: Potency (HEK293) 13300 nM

OCc1ccccn1
inactive: Potency (W2) | max response (CRL-7250) -1.84% | max response (HEK293) -1.39% | outcome (HaCat [1]) | max response (NIH3T3) -14.5% | outcome (HACAT [2]) | Potency (MCC-13) | Potency (MCC-26)

CCCCN1C[C@H](O)[C@@H](O)[C@H](O)[C@H]1CO
inactive: max response (CRL-7250) -12.1% | max response (HEK293) -7.96% | max response (HaCat [1]) -19.6% | max response (NIH3T3) -2.42% | Potency (MCC-13) | Potency (MCC-26)

Cl/C(=C\n1cncn1)c1ccc(Cl)cc1Cl
inactive: Potency (W2) | outcome (CRL-7250) | max response (HEK293) -2.88% | max response (HaCat [1]) -4.78% | max response (NIH3T3) 0.11% | Potency (MCC-13) | Potency (MCC-26)

Nc1ccc(C(=O)NCC(=O)O)cc1
inactive: Potency (W2) | max response (CRL-7250) -1.17% | max response (HEK293) 0.145% | max response (HaCat [1]) 0.603% | max response (KB-3-1) 28.3% | max response (NIH3T3) -6.17% | Potency (MCC-26)

CCc1oc2ccccc2c1C(=O)c1cc(I)c(O)c(I)c1
inactive: Potency (W2) | max response (CRL-7250) -2.92% | max response (HEK293) -23.3% | max response (HaCat [1]) -7.93% | max response (KB-3-1) -18.7% | max response (NIH3T3) -1.15% | Potency (MCC-13)
